This passage reports GI50 results from ChEMBL document CHEMBL1201862, “PubChem BioAssay data set” (2004).

Hit rate of the full screen: of about 57,000 sequences, about 2,500 (4.4%) were called active. Cut-off read from the data, not from the text of the source: active = GI50 up to about 1.1 µM and inactive = higher. Only a sample is shown. Results with a measured potency or affinity are listed apart.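 Interpolation was linear, between the two tested concentrations surrounding the appropriate level; five concentrations were tested over 48 hours in 96-well plates. GI50 marks 50% less growth.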

This test deals with UACC-257. Put plainly: NCI tumour cell line growth inhibition, 48 h.
“[Bis(aminomethyl)dimethylsilane]dichloroplatinum (II), CHEMBL2146201” showed a GI50 of 45.7 µM.
The same measure for “[Bis(aminomethyl)ethylmethylsilane]tetrachloroplatinum(IV), CHEMBL2146192”: 3.3 µM; for “[Bis(aminomethyl)tetramethylenesilane]dichloropaltinum(II), CHEMBL2146205”: 59.7 µM; for “[Bis(aminomethyl)dimethylsilane]tetrachloroplatinum(IV), CHEMBL2146190”: 15.1 µM.
Take CISPLATIN, CHEMBL11359: the GI50 worked out at 4.09 µM.
The same measure for “[Bis(aminomethyl)pentamethylenesilane]dichloropaltinum(II), CHEMBL2146202”: 6.81 µM; for “cis-Bis[[(trimethylsilyl)methyl]amino]tetrachloroplatinum(IV), CHEMBL2146191”: 5.31 µM.
Substance “[Bis(aminomethyl)pentamethylenesilane]tetrachloropaltinum(IV), CHEMBL2146204” registered a GI50 of 7.19 µM.
The same measure for “mu-(1,7-nanodiamine-N,N')bis-(cis-aminedichloroplatimum (II)), CHEMBL2146215”: 20.1 µM.
The same measure for “[Bis(aminomethyl)diethylsilane]tetrachloroplatinum(IV), CHEMBL2146203”: 4.79 µM; for “[Bis(aminomethyl)tetramethylenesilane]tetrachloropaltinum(IV), CHEMBL2146189”: 16.4 µM.
